Compound activity (PubChem BioAssay)
Compounds with a hit are over-represented: about 2% of the library has one in this group of screens.
Gli-Sufu antag – blocks Gli-Sufu signaling in a luciferase reporter; Sufu-KO-LIGHT fibroblasts, Gli luciferase reporter luminescence; inhibition, % at 5 µM; 340,000 compounds, 0.74% hits; AID 588413;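 active = inhibition above about 55%, limit read from the data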;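 note: 0% = DMSO-treated cells and 100% = wells with medium but no cells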
NR2F2 inh – inhibitors of human COUP-TFII (NR2F2); P24468; HEK293T NGFI-A luciferase reporter, luminescence; inhibition, % at 8.6 µM; 370,000 compounds, 0.7% hits; AID 686940;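 active = inhibition above a per-plate cutoff, mean inhibition of test wells between control levels plus 3 SD, cut at about 38% in these data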;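 note: cells cotransfected with COUP-TFII expression vector driving the NGFI-A reporter; 0% = median of COUP-TF2 test wells and 100% = reporter-only cells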
Target sequence (P24468 whole entry, looked up): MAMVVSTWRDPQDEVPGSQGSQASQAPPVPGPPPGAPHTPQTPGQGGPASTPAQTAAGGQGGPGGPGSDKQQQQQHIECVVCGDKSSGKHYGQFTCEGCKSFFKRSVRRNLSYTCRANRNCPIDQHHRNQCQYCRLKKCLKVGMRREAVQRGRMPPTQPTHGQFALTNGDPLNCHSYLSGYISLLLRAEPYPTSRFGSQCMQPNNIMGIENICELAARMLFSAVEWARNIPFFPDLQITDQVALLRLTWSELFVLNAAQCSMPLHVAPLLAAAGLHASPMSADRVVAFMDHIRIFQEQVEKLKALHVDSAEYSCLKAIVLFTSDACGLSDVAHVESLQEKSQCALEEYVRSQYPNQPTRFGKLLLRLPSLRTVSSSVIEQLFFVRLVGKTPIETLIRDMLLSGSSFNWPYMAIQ
697 NFkB inh – lowers PMA/ionomycin-induced NF-kB signal in 697 B cells; AID 435022; inhibition, % at 4 µM; 697 B-cell NF-kB luciferase reporter, 16 h; 330,000 compounds, 0.33% hits; in the data active = inhibition above about 35%
GalR3 antag – blocks the human galanin receptor 3; O60755; HEK293 GalR3-CNG cAMP membrane potential fluorescence; galR3 body fused to GalR1 C-terminus; inhibition, % at 3 µM; 360,000 compounds, 0.44% hits;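 active = inhibition above the screen-wide average plus 3 SD, cut at about 13% in these data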;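 note: forskolin and galanin both at EC90 stimulate the cells; cAMP rise reported by CNG channel membrane potential dye signal; 0% = forskolin plus galanin with DMSO and 100% = forskolin alone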
Target sequence (O60755 1-299 limits assumed): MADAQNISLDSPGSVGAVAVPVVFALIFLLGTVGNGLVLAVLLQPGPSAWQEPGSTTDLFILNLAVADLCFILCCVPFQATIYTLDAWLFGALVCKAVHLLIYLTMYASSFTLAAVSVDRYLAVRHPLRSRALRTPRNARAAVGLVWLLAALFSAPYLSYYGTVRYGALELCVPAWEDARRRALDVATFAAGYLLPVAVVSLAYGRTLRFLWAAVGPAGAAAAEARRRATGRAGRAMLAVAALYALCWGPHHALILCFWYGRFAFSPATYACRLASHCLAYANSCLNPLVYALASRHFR
Jurkat NFkB inh – inhibitors of the PMA/ionomycin-induced NF-kB reporter in Jurkat cells; 330,000 compounds, 0.53% hits; inhibition, % at 4 µM; PMA/ionomycin-induced NF-kB luciferase reporter, luminescence; AID 435003; in the data active = inhibition above about 50%
697 NFkB conf – lowers PMA/ionomycin-induced NF-kB signal in 697 B cells. shares compounds with 697 NFkB inh. 697 B-cell NF-kB luciferase, 16 h. inhibition, % at 4 µM. 2,000 compounds, 35% hits; in the data active = inhibition mostly above about 28%, no sharp cut-off; inactive = mostly below about 22%
Gli-Sufu confirm – Gli-SUFU antagonism confirmation, single concentration | shares compounds with Gli-Sufu antag | Sufu-KO-LIGHT cells, Gli luciferase reporter, luminescence | inhibition, % at 5 µM | 2,500 compounds, 40% hits | AID 602428;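 active = mean inhibition at 5 µM reaching about 45%, limit read from the data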;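 note: plate controls were DMSO-treated cells for no effect and wells lacking cells for full effect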
Gli cytotox – counter-screen for Gli-SUFU antagonists: cytotoxicity | shares compounds with Gli-Sufu antag | Sufu-KO-LIGHT cells cytotoxicity, ATP luminescence | cytotoxicity, % at 5 µM | 2,500 compounds, 32% hits | AID 651994;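 active = mean cytotoxicity at 5 µM above about 25%, limit read from the data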;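 note: cells exposed to compound overnight for roughly 16 to 18 hours; plate controls were DMSO wells with cells for no effect and medium without cells for full effect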
Wnt3a counter – Wnt3a reporter inhibition counter-screen; shares compounds with Gli-Sufu antag; Wnt-LIGHT cells, Wnt3a-driven luciferase reporter, luminescence; inhibition, % at 6.25 µM; 2,500 compounds, 20% hits; AID 651995;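 active = mean inhibition above about 25%, limit read from the data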
GalR3 antag conf – confirmation of human galanin receptor 3 antagonists; shares compounds with GalR3 antag; AID 652245; inhibition, % at 3 µM; 1,600 compounds, 59% hits; HEK293 GalR3 CNG cAMP biosensor, membrane potential fluorescence; galR3 fused to GalR1 carboxy tail; challenged with forskolin and galanin at EC90;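 active = inhibition above the primary screen's cutoff, the mean inhibition of all screened compounds plus 3 SD, cut at about 13% in these data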;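 note: 0% = forskolin plus galanin and 100% = forskolin alone with DMSO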
HEK-CNG parental – acts as nonspecific agonist in parental HEK-CNG cells; shares compounds with GalR3 antag; HEK293-CNG parental cells, cAMP membrane potential fluorescence; normalised: DMSO wells 0%, forskolin wells 100%; activation, % at 3 µM; 1,600 compounds, 10% hits; AID 652268; in the data active = activation above about 1.3%
Gal4-VP16 ctr – counter-screen for COUP-TFII antagonists: inhibitors of VP16; inhibition, % at 8.5 µM; shares compounds with NR2F2 inh; 2,500 compounds, 25% hits; AID 687007; HEK293 Gal4-VP16 luciferase reporter, luminescence; in the data active = inhibition above about 13%
COUP-TFII conf – confirmation of human COUP-TFII (NR2F2) inhibitors; HEK293 NGFI-A luciferase reporter, luminescence; shares compounds with NR2F2 inh; 2,500 compounds, 45% hits; AID 687008; inhibition, % at 8.5 µM;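 active = mean inhibition over three repeats above a set limit taken from the earlier primary screen, cut at about 38% in these data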;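 note: 100% = cells given the luciferase reporter alone without the COUP-TF2 vector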
An asterisk follows results filed as active; i = inactive; . = not tested or not shown; ! = not confirmed by another sample.

SMILES	Gli-Sufu antag	NR2F2 inh	697 NFkB inh	GalR3 antag	Jurkat NFkB inh	697 NFkB conf	Gal4-VP16 ctr	COUP-TFII conf	others
Cc1nn(-c2ccccc2)c2sc(C(=O)NC3CCCCCC3)cc12	.	6	.	.	.	.	.	.
COc1cccc(/C=C2\CC3(OC(=O)C(C)(C)C)CCCN2C3)c1 (stereo not given)	.	-4	.	.	.	.	.	.
O=C(CN1C(=O)c2ccccc2S1(=O)=O)c1ccc(Cl)cc1Cl	90*	91*	74*	2	-14	74*	70*	90*
Cc1ccc(-c2cn(-c3ccccc3)c3[n+]2CCCS3)cc1	83*!	55*	56*!	1	40	35*	11	39*!	Gli-Sufu confirm=87*;Gli cytotox=45*;Wnt3a counter=45*
Cc1sc(NC(=O)c2ccco2)c(C(c2cccnc2)N2CCC(C)CC2)c1C (stereo not given)	11	51*	36*	-4	36	-12	2	49*
CC12c3ccccc3C(c3ccccc31)C1C(=O)N(c3ccncc3)C(=O)C12 (stereo not given)	-6	-26	7	-6	-4	.	.	.
NC(=O)COc1cccc(/C=N/NC(=O)c2ccc(-n3cccc3)cc2)c1	-3	-10	52*	-8	10	-7	.	.
CCn1c(=O)c2cc(C(=O)NCCN3CCOCC3)sc2c2ccccc21	14	-21	22	.	-14	.	.	.
N#Cc1ccccc1COc1ccc(/C=C/C(=O)O)cc1	22	68*	39*	-4	14	38*	63*	51*
COc1cccc(CNC(=O)c2cc3oc4ccccc4c3n2C)c1OC	1	11	-378	-1	10	i	.	.
Cc1ccccc1CN1C(=O)c2ccccc2S1(=O)=O	26	-17	8	-9	16	.	.	.
Cc1cccc(NC(=O)NCCCN2CCN(c3ccc(F)cc3)CC2)c1	.	-11	.	.	.	.	.	.
CC(C)(C)c1ccc(-c2noc(CCC(=O)Nc3cccnc3)n2)cc1	71*	78*	91*	-10	-54	91*	59*	77*
CCN(CC)S(=O)(=O)c1ccc(C(=O)NCCCn2ccnc2)cc1	-1	2	6	-6	-4	.	.	.
Cc1ccc2nc(NC(=O)CSCC(=O)OCC(=O)c3ccc(Br)cc3)sc2c1	26	40*	64*	-2	41	54*	67*	49*
COc1ccc(-c2noc(CCCC(=O)Nc3ccc(C(N)=O)cc3)n2)cc1	43	55*	78*	-1	10	45*	39*	13
CCOc1ccc(S(=O)(=O)NCc2ccncc2)cc1NC(=O)c1ccccc1	63*	59*	45*	-4	47	84*	-2	54*	Gli-Sufu confirm=66*;Gli cytotox=28*;Wnt3a counter=1
O=C1CC(c2ccc3c(c2)OCCO3)Oc2ccc([N+](=O)[O-])cc21 (stereo not given)	29	42*	-256	0	-130	-228	20*	67*
CC1=CC(C)(C)N(C(=O)CCl)c2cc(C)ccc21	7	-12	20	-5	14	.	.	.
O=C(CSc1nnc(-c2ccccn2)n1-c1ccccc1)c1ccc(Cl)c(Cl)c1	.	-10	.	.	.	.	.	.
COc1ccc(NS(=O)(=O)c2ccc(-c3coc(C)n3)cc2)cc1OC	73*	52*	41*	85*	36	59*	9	59*	Gli-Sufu confirm=73*;Gli cytotox=28*;Wnt3a counter=51*;GalR3 antag conf=100*;HEK-CNG parental=0
Cc1nn2cc(-c3ccc(-c4ccccc4)cc3)nc2s1	-8	-24	-331	-6	-107	-328	.	.
O=C(COC(=O)c1ccc(O)cc1)c1ccc2c(c1)OCCO2	-82	-15	-82	-4	-80	.	.	.
Nc1ccc(-c2ncc(-c3ccccc3)o2)cc1	24	79*	40*	-11	-124	-6	72*	62*
COc1ccccc1CN1CCN(Cc2ccc3ccccc3c2)CC1	10	14	10	-10	3	.	.	.
SMILES	Gli-Sufu antag	NR2F2 inh	697 NFkB inh	GalR3 antag	Jurkat NFkB inh	697 NFkB conf	Gal4-VP16 ctr	COUP-TFII conf	others
CN(C)c1cc[n+](Cc2c(Cl)cccc2Cl)cc1	73*	47*	45*	-1	47	39*	5	34	Gli-Sufu confirm=67*;Gli cytotox=17;Wnt3a counter=30*
COc1ccc(CNS(=O)(=O)/C=C/c2cc(C)ccc2CNC(=O)OC(C)(C)C)cc1	.	20	.	.	.	.	.	.
C=CCN=C1NC(c2ccccc2C(F)(F)F)C(C(=O)OC)=C(C)N1Cc1ccccc1C(F)(F)F (stereo not given)	.	0	.	-7	.	.	.	.
O=c1cccc2c1c1cc[nH]c3ccc(=O)n2c31	-1	45*	56*	-7	24	52*	-5	8
CC1CCc2nc(NC(=O)C3COc4ccccc4O3)sc2C1 (stereo not given)	-10	64*	-300	.	-89	-334	18*	57*
N=c1c2c(n(Cc3cccc(Cl)c3)c3c1CCC3)CCCC2	81*	65*	43*	0	41	38*	13*	47*	Gli-Sufu confirm=83*;Gli cytotox=35*;Wnt3a counter=36*
COc1cc(C[C@@H]2C(=O)OC[C@H]2Cc2ccc(OC)c(OC)c2)ccc1O	66*	70*	85*	102*	42	70*	0	57*	Gli-Sufu confirm=57*;Gli cytotox=32*;Wnt3a counter=32*
CCC(=O)N(C1=C(NC(C)C)C(=O)c2ccccc2C1=O)C(C)C	8	3	-1	0	7	.	.	.
Cc1ccc(-c2nnc3n2N=C(c2ccc(-c4ccccc4)cc2)CS3)cc1	.	20	.	.	.	.	.	.
